About 14,000 (4.5%) of roughly 310,000 compounds showed an effect of 50% or more. Effects have a minus sign here. This is one part of a sample in which strong results are shown more often than they occur.
The compounds below were run against human ether-à-go-go-related gene (hERG) potassium channel (human, UniProt Q12809) (assay: primary screen, population patch clamp on CHO cells stably expressing hERG; higher = less effect of the substance).
human ether-à-go-go-related gene (hERG) potassium channel, sequence (Q12809 whole entry, looked up): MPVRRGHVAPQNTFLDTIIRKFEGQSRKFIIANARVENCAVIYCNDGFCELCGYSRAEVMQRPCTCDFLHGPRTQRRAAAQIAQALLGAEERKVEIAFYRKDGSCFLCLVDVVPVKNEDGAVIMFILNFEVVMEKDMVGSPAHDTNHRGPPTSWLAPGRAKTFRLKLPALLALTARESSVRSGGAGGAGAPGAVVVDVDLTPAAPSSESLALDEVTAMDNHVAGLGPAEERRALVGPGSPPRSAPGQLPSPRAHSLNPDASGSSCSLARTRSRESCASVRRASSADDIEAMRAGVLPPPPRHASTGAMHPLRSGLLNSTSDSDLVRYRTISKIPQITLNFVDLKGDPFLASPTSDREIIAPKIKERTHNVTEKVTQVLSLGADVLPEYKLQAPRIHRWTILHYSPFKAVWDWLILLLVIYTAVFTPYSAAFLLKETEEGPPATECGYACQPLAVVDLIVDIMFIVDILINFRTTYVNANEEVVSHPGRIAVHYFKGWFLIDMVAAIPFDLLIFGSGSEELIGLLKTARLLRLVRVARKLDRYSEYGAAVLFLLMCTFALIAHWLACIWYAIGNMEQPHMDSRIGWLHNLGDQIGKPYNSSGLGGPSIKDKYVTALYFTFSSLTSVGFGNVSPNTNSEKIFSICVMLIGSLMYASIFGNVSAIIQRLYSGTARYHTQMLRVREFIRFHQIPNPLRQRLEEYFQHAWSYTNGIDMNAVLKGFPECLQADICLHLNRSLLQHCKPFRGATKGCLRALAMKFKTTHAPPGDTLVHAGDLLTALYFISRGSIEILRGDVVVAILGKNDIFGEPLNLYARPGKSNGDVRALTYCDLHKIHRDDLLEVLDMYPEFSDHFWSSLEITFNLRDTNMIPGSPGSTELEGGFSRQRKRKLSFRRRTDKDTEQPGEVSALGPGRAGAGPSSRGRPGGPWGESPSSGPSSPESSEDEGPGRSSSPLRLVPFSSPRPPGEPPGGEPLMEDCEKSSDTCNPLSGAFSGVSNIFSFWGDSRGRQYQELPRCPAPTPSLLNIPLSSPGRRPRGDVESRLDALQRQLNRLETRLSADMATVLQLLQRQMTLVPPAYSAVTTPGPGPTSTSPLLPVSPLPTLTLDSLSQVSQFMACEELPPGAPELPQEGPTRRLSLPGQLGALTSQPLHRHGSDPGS
In the case of `O=C1c2oc3ccc(Cl)cc3c(=O)c2C(c2cccc(Br)c2)N1CCO` (centres unmarked), the “hERG current change (%, negative = inhibition) at 10uM” value is reported as -13.1%. In the case of `O=C(O)C(=O)O.O=C(c1ccccc1)c1ccc(OCC(O)CNCc2cccc(Cl)c2)cc1` (centres unmarked), the “hERG current change (%, negative = inhibition) at 10uM” value is reported as -60.3%. `Cc1oc(-c2ccccc2F)nc1CS(=O)CC(=O)NCc1cccs1` (centres unmarked) was tested, and the “hERG current change (%, negative = inhibition) at 10uM” value was -12%. With `CC1CCN(CCn2c(=S)[nH]c3cc4c(cc3c2=O)OCO4)CC1` the “hERG current change (%, negative = inhibition) at 10uM” value was -27.4%. For `CCOC(=O)c1cn2nc(Oc3ccc(C#N)cc3)ccc2n1`, the “hERG current change (%, negative = inhibition) at 10uM” value was -54.1%. For `COc1cc(S(=O)(=O)N2CCN(C)CC2)c(OC)cc1Cl`, the “hERG current change (%, negative = inhibition) at 10uM” value was 13.2%. In the case of `Cn1c(=O)c2c(nc(SCC(=O)Nc3ccccc3N3CCCCC3)n2C)n(C)c1=O`, the “hERG current change (%, negative = inhibition) at 10uM” value is reported as -54%. For `COc1ccc(CN2CCCC(C(=O)Nc3cccc(-n4cccn4)c3)C2)c(F)c1` (centres unmarked), the “hERG current change (%, negative = inhibition) at 10uM” value was -30.3%. In the case of `COc1cccc(N2CCN(S(=O)(=O)c3ccc(-n4cnnn4)cc3)CC2)c1`, the “hERG current change (%, negative = inhibition) at 10uM” value is reported as 16.6%. With `CC1(C)Cc2cccc(OCC(=O)N3CCN(c4ccc(F)cc4)CC3)c2O1` the “hERG current change (%, negative = inhibition) at 10uM” value was -69.5%. For `COc1ccc(C)cc1NC(=O)c1ccc2c(=O)n3c(nc2c1)CCCCC3`, the “hERG current change (%, negative = inhibition) at 10uM” value was -42.5%. With `Cc1ccc(N(CC(=O)Nc2ccc(F)cc2)S(=O)(=O)N2CCCC2)cc1` the “hERG current change (%, negative = inhibition) at 10uM” value was -27.1%. With `CCOC(=O)c1c[nH]c2c(C)cc(C)cc2c1=O` the “hERG current change (%, negative = inhibition) at 10uM” value was -0.349%. For `O=C(NC1CCCCC1)C(c1ccc2ncccc2c1)N(Cc1ccc2c(c1)OCO2)C(=O)c1cccs1` (centres unmarked), the “hERG current change (%, negative = inhibition) at 10uM” value was -37.1%. With `O=C(CSc1nnc(SCc2ccccc2)s1)N/N=C/C=C\c1ccco1` the “hERG current change (%, negative = inhibition) at 10uM” value was 9.17%. In the case of `Cc1cc(Cl)c(S(=O)(=O)N/N=C/c2ccc3c(c2)OCO3)c(Cl)c1`, the “hERG current change (%, negative = inhibition) at 10uM” value is reported as 2.77%. `COc1ccc(CNC(=O)C(c2ccco2)N(Cc2ccccc2)C(=O)Cc2cccs2)cc1` (centres unmarked) was tested, and the “hERG current change (%, negative = inhibition) at 10uM” value was 18%. For `Cc1ccc(C(C2=C(O)CC(C)(C)CC2=O)C2C(=O)CC(C)(C)CC2=O)s1` (centres unmarked), the “hERG current change (%, negative = inhibition) at 10uM” value was 14.9%. With `CCCCOP(=O)(c1ccc(N(C)C)cc1)C(O)c1ccc(OC)cc1` (centres unmarked) the “hERG current change (%, negative = inhibition) at 10uM” value was -2.61%. `O=S(=O)(Cc1ccccc1Cl)N1CCCCC1` was tested, and the “hERG current change (%, negative = inhibition) at 10uM” value was 1.5%. For `CCN(CC)CCC(c1ccc(OC)cc1)c1c(O)cc(OC)cc1OC` (centres unmarked), the “hERG current change (%, negative = inhibition) at 10uM” value was -66.4%. `Cc1ccc(C(=O)N2CCN(CCNC(=O)C(=O)NC(C)C)CC2)cc1` was tested, and the “hERG current change (%, negative = inhibition) at 10uM” value was 9.12%. `O=C1C2C3C=CC(C4CC34)C2C(=O)N1Cc1ccco1` (centres unmarked) was tested, and the “hERG current change (%, negative = inhibition) at 10uM” value was 4.37%. `Cc1cc(C(=O)OCC(=O)Nc2nccs2)c2ccccc2n1` was tested, and the “hERG current change (%, negative = inhibition) at 10uM” value was 1.22%. `CN(C)CCCN(C(=O)c1ccco1)c1nc2cc3c(cc2s1)OCO3.Cl` was tested, and the “hERG current change (%, negative = inhibition) at 10uM” value was -43.7%. `COCCCNCC(=O)Nc1ccc(OC(F)(F)F)cc1.Cl` was tested, and the “hERG current change (%, negative = inhibition) at 10uM” value was -30%.

Source: paper PMC4336329 (PLoS ONE, 2015)
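Note: peak tail current of the secondary pulse compared with the same well before compound.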
